Inhibition data for 68 molecules are collected here from PubChem BioAssay AID1850 (Southern Research Specialized Biocontainment Screening …, 2009).

A word on the inhibition: it is the change of the read-out against control, counted positive when it falls.

The whole screen tested about 310,000 compounds, of which about 1,000 (0.32%) were called active. How the calls were made is not given here. Only a sample is shown. Results with a measured potency or affinity are listed apart.

A short description of the assay: Inhibition of PhoP regulon, Salmonella typhi GFP reporter cells, confirmation, 4 h (AID 1850).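 Further: 0% = induced wells with vehicle and 100% = uninduced wells.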 As to conditions: Salmonella Typhi PhoP-promoter GFP reporter, fluorescence, at 50 µM, hits give high values.
As for `CC(/C=N\NC(=O)CN1CCN(S(=O)(=O)c2ccc(C)cc2)CC1)=C\c1ccccc1`, the inhibition was -12% (inactive).

As to `CCOC(=O)[C@H]1[C@H]2COc3ccccc3[C@@H]2N2C(=O)c3ccccc3NC(=O)[C@@]12C`, the inhibition was -4.39% (inactive).

`CCCOc1ccc(-c2nc(N3CCN(C)CC3)c3ccccc3n2)cc1`: the inhibition is 9.86% (inactive).

Consider `O=C(O)COc1ccccc1C(Nc1ccccn1)c1cc(Cl)c2cccnc2c1O` (stereo not drawn), for which the inhibition is -6.17% (inactive).

Consider `O=C(NC(c1ccccc1)c1cc(Cl)c2cccnc2c1O)c1cccnc1` (stereo not drawn), for which the inhibition was -1.98% (inactive).

`CC(=O)c1ccc(OCC(O)CN2CCN(CCO)CC2)cc1` (stereo not drawn): the inhibition was -2.27% (inactive).

For the molecule `O=C(COC(=O)CCCN1C(=O)c2cccc3cccc(c23)C1=O)Nc1cccc(C(F)(F)F)c1`, the inhibition is -5.09% (inactive).

Take `CCOc1ccc(OCCNC2CCCC2)cc1`: the inhibition is 6.72% (inactive).

Consider `Cc1ccc(OCCCNC2CCCC2)cc1`, for which the inhibition is 2.57% (inactive).

For `O=C(Oc1c(CN2CCOCC2)cc(Cl)c2cccnc12)c1cccs1`, the inhibition is -0.05% (inactive).

In the case of `Oc1c(CN2CCN(c3ccccc3)CC2)cc(Br)c2cccnc12`, the inhibition is -1.71% (inactive).

Regarding `COCc1cc(CN2CCCC2)c(O)c2ncccc12`, the inhibition is -3.73% (inactive).

Turning to `O=C(Oc1c(CN2CCOCC2)cc(Cl)c2cccnc12)c1ccccc1Cl`, the inhibition was 4.13% (inactive).

`O=C(Nc1ccc(-c2nc3cccnc3s2)cc1)c1cccnc1Cl`: the inhibition was 16.9% (inactive).

For `CC(=O)Nc1ccc(S(=O)(=O)N2CCN(c3cc(C)nc4ncnn34)CC2)cc1`, the inhibition was -16.9% (inactive).

With `O=C(Nc1ccccc1)Nc1ccc(F)cc1F`, the inhibition was -5.6% (inactive).

Consider `CC(=O)Nc1cccc(NC(=S)Nc2ccc(F)cc2F)c1`, for which the inhibition is 4.43% (inactive).

With `Cc1ccc(C(=O)N(CCCN(C)C)c2nc3ccc(Cl)cc3s2)cc1C`, the inhibition is 9.54% (inactive).

In the case of `CN(C)CCCN(C(=O)C1=COCCO1)c1nc2ccc(Br)cc2s1`, the inhibition is -8.06% (inactive).

For the molecule `CN(C)CCCN(C(=O)c1sc2ccccc2c1Cl)c1nc2ccc(F)cc2s1`, the inhibition was -7.99% (inactive).

`Cc1cccc2sc(N(CCCN(C)C)C(=O)c3sc4ccccc4c3Cl)nc12`: the inhibition is -4.13% (inactive).

`CCN(CC)CCN(C(=O)c1ccc2c(c1)CCCC2)c1nc2ccc(C)cc2s1`: the inhibition is -8.88% (inactive).

Regarding `CCOc1ccc2nc(N(CCCN(C)C)C(=O)c3ccc4c(c3)CCCC4)sc2c1`, the inhibition is 2.97% (inactive).

Consider `CN(C)CCCN(C(=O)c1ccc2c(c1)CCCC2)c1nc2ccc(F)cc2s1`, for which the inhibition was 16.4% (inactive).

As for `CN(C)CCN(C(=O)C1=COCCO1)c1nc2ccc(F)cc2s1`, the inhibition is -3.62% (inactive).

Regarding `Cc1cccc(Cl)c1OCCN1CCCC1`, the inhibition was -6.23% (inactive).

In the case of `O=C(NCCN1CCOCC1)/C(=C/c1ccc(Cl)cc1)NC(=O)c1ccccc1`, the inhibition was 0.05% (inactive).

Take `COc1cc(CCC(=O)OCC(=O)Nc2ccc(C)cc2Cl)cc(OC)c1OC`: the inhibition was -0.48% (inactive).

For `Cc1ccc(S(=O)(=O)Nc2nncs2)cc1`, the inhibition was -8.26% (inactive).

`CC(CCN1CCN=C1Nc1ccccc1)c1ccccc1` (stereo not drawn): the inhibition is 0.31% (inactive).

For the molecule `COc1ccccc1CNC(=O)CCC(=O)N1C[C@H]2C[C@@H](C1)c1cccc(=O)n1C2`, the inhibition was 0.48% (inactive).

On to `CCOCC(=O)Nc1nnc(SCCOC)s1`, for which the inhibition was -8.99% (inactive).

Take `O=C(CC(n1cncn1)C(Cl)(Cl)Cl)c1ccc([N+](=O)[O-])cc1` (stereo not drawn): the inhibition was -2.18% (inactive).

Consider `CC(=O)NC(CC(=O)c1ccc([N+](=O)[O-])cc1)C(Cl)(Cl)Cl` (stereo not drawn), for which the inhibition is -10.7% (inactive).

As for `O=C(CSC1=NC(=O)C(c2ccccc2)C(=O)N1)Nc1ccccc1[N+](=O)[O-]` (stereo not drawn), the inhibition is 0.46% (inactive).

For the molecule `Cc1ccccc1-n1ncc2c1CC(C)(C)CC2NC(=O)C1CCC1` (stereo not drawn), the inhibition is 6.32% (inactive).

Regarding `N/C(=N\OS(=O)(=O)c1ccc(Cl)cc1)c1ccncc1`, the inhibition is -3.25% (inactive).

Regarding `N/C(=N\OC(=O)c1ccc(Cl)cc1)c1cccnc1`, the inhibition is 8.82% (inactive).

For the molecule `N/C(=N\OS(=O)(=O)c1ccc2ccccc2c1)c1ccncc1`, the inhibition is 9.71% (inactive).

In the case of `N/C(=N\OC(=O)c1ccccc1)c1cccnc1`, the inhibition is -1.82% (inactive).

For `N/C(=N\OS(=O)(=O)c1ccccc1)c1ccncc1`, the inhibition is 6.44% (inactive).

`N/C(=N\OC(=O)COc1ccc2ccccc2c1)c1cccnc1`: the inhibition was -4.96% (inactive).

`O=C(COC(=O)c1ccc([N+](=O)[O-])o1)Nc1cccc(S(=O)(=O)N2CCCCC2)c1`: the inhibition is 9.11% (inactive).

For `CC(=O)N(C)c1ccc(NS(=O)(=O)c2cc(Cl)ccc2Cl)cc1`, the inhibition is -11.6% (inactive).

Regarding `CCOC(=O)C1C(=O)C=C(c2cccs2)CC1c1ccccc1C` (stereo not drawn), the inhibition is -6.96% (inactive).

In the case of `CC1CN(C)C(C)CC1OC(=O)C(c1ccccc1)c1ccccc1` (stereo not drawn), the inhibition was -11.9% (inactive).

Regarding `CCCCOc1ccc(C(=O)N2CC(C)OC(C)C2)cc1` (stereo not drawn), the inhibition was -8.56% (inactive).

In the case of `Cc1ccc(N2OC3C(=O)NC(=O)C3C2c2ccco2)cc1` (stereo not drawn), the inhibition is -16% (inactive).

For `Cc1ccc(C(C)C)c(OCc2nn(CC(=O)c3ccc(Cl)cc3)c3[n+]2CCCCC3)c1`, the inhibition is -26.5% (inactive).

Regarding `COc1ccc(NCc2nn(CC(=O)c3ccc(Br)cc3)c3[n+]2CCCCC3)cc1`, the inhibition was 8.75% (inactive).

Consider `O=C(Cn1nc(CNc2ccc(Cl)cc2)[n+]2c1CCCCC2)c1ccccc1`, for which the inhibition was -5.48% (inactive).

In the case of `COc1ccc(C(=O)Cn2nc(CNc3ccc(Br)cc3)[n+]3c2CCCCC3)cc1`, the inhibition was 1.1% (inactive).

Take `COC(=O)CNC(c1ccccc1)c1cc(Cl)ccc1NC(=O)c1cccc(Cl)c1` (stereo not drawn): the inhibition is -1.38% (inactive).

For the molecule `CCCCOc1ccc(Cc2cnc(N)nc2N)cc1`, the inhibition is -18.3% (inactive).

As to `COCc1cnc(C)nc1N`, the inhibition was -2.28% (inactive).

On to `COc1ccccc1OCc1nc2ccccc2n1C`, for which the inhibition was -1.73% (inactive).

`O=C(NNC(=O)C(c1ccccc1)c1ccccc1)c1cccs1`: the inhibition was -3.78% (inactive).

On to `CN1CCN(c2ccc(NC(=O)c3ccc(Br)o3)cc2)CC1`, for which the inhibition was -0.39% (inactive).

Regarding `CN1CCN(c2ccc(NC(=O)c3ccc(-c4ccc(Cl)cc4)o3)cc2)CC1`, the inhibition was 14.7% (inactive).

With `Cc1ccc(NC(=O)CSc2nnc(CNC(=O)c3ccco3)o2)cc1Cl`, the inhibition was -4.93% (inactive).

Take `CCCCC(=O)NC(=S)Nc1cccc(NC(=O)CC)c1`: the inhibition is -1.01% (inactive).

For the molecule `CCCCC(=O)NC(=S)NNC(=O)CCc1ccccc1`, the inhibition was -4.48% (inactive).

With `CCCCC(=O)NNC(=S)NC(=O)c1ccc(C)cc1`, the inhibition is 12.1% (inactive).

Regarding `CCCCCCCC(=O)NNC(=O)CCC(=O)O`, the inhibition is -4.06% (inactive).

Turning to `CCCCCC(=O)NC(=S)NC1C2CC3CC(C2)CC1C3` (stereo not drawn), the inhibition is 14.6% (inactive).

Consider `CCCCC(=O)NNC(=S)NC(=O)C(c1ccccc1)c1ccccc1`, for which the inhibition was -0.63% (inactive).

Regarding `CCCCC(=O)NC(=S)NNC(=O)CC#N`, the inhibition is 15.9% (inactive).

Consider `CCCCCC(=O)NNC(=S)NC(=O)c1ccc([N+](=O)[O-])cc1`, for which the inhibition is -13% (inactive).
